Data taken from PubChem BioAssay AID485364 (National Center for Advancing Translational Sciences (NCATS), 2010).
The whole screen tested about 360,000 compounds, of which about 11,000 (3.1%) were called active. Another 4% or so got no clear call; they are omitted. Many of the other results were omitted from the sample, so actives are more common in it than they were. A number with no mark means an inactive call. The call rests on the fitted dose curve; in most records, active means well fitted inhibition curve with a large enough effect; inconclusive means small, poorly fitted or top-dose-only effect; inactive means no such curve, though single readings can be large or run the other way.
Further: nearly all actives have a fitted effect of over 60% in size.
On the % scale 0 is the no-effect control and ±100 the full control effect; potency means the concentration at half of the fitted maximal effect.

Each compound was assayed against Schistosoma mansoni thioredoxin glutathione reductase (TGR) (UniProt Q962Y6) (assay: qHTS Assay for the Inhibitors of Schistosoma Mansoni Peroxiredoxins). Settings: purified TGR, DTNB reduction, TNB absorbance 405 nm; series mostly up to 114 µM; activity change, negative = inhibition: at the top concentration.
In short: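 First, TGR (20 nM dispensed) and NADPH were mixed with compound. Second, a 15 min room-temperature incubation followed. Third, further NADPH and then DTNB were added to start the reaction. Finally, TNB absorbance was monitored kinetically.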
For `CCc1ccccc1NC(=O)CSc1nnc([C@@H](NC(=O)OC(C)(C)C)C(C)CC)o1` (some centres not stated), the “activity change, negative = inhibition” value was 1.47%. `Cc1cccc(C(=O)Nc2ccc(C(=O)N/N=C/c3cccc(C)n3)cc2)c1` was tested, and the “activity change, negative = inhibition” value was -5.22%. `O=[N+]([O-])c1ccccc1NCc1ccc(Cl)cc1` was tested, and the “activity change, negative = inhibition” value was -16.6%. In the case of `Cc1cc(NC(=O)CN2CCCC(C)C2)n(-c2nc3ccccc3s2)n1` (configuration not stated), the Potency is reported as 12.6 µM (active). With `C=CCn1c(CSc2nc3ccccc3s2)nnc1SCC(=O)NCc1ccco1` the Potency was 11.2 µM (active). With `Cc1cc(C)c2c(n1)nn1c(-n3ccnc3)cc(C)nc21` the Potency was 35.5 µM (active). For `Cc1ccc(S(=O)(=O)N2CCC(C(=O)OCC(=O)N3CC(=O)Nc4ccccc43)CC2)cc1`, the “activity change, negative = inhibition” value was 5.68%. For `COc1ccc2c(Cl)c(C(=O)NCc3ccco3)sc2c1`, the “activity change, negative = inhibition” value was -22.5%. For `O=C(CN1C(=O)COc2ccccc21)Nc1ccc(F)cc1`, the Potency was 70.8 µM (active). With `CCN(CC)CCNC(=O)c1cc2c(=O)oc3ccc(C)cc3c2s1` the “activity change, negative = inhibition” value was 11.6%. For `CCN(CCCNC(=O)c1cc2c(=O)n(CC)c3ccccc3c2s1)Cc1ccccc1`, the “activity change, negative = inhibition” value was 1.45%. With `COc1cccc(-n2ccn(CC(=O)NCc3ccc(C)cc3)c(=O)c2=O)c1` the “activity change, negative = inhibition” value was 3.55%. `O=C1[C@@H]2C(Cc3ccc(O)cc3)NC3(C(=O)Nc4ccc(F)cc43)[C@@H]2C(=O)N1c1ccc(F)cc1` (some centres not stated) was tested, and the “activity change, negative = inhibition” value was -9.3%. For `O=C(Nc1cc(C(F)(F)F)ccc1Cl)c1cc2nc(-c3ccc4c(c3)OCO4)cc(C(F)(F)F)n2n1`, the “activity change, negative = inhibition” value was 10%. For `COc1ccc(-c2cc(-c3nc(-c4cc(OC)c(OC)c(OC)c4)no3)[nH]n2)c(OC)c1`, the “activity change, negative = inhibition” value was 6.07%. For `Cc1ccc(NC(=O)CCC(=O)c2ccc(Br)cc2)cc1`, the “activity change, negative = inhibition” value was -8.2%. In the case of `CC(=O)n1c(C=Nc2ccccc2)c(O)c2ccccc21`, the “activity change, negative = inhibition” value is reported as -12.4%. With `CN(C(=O)CSc1nnc(NC(=O)Nc2ccccc2)s1)c1ccccc1` the “activity change, negative = inhibition” value was -0.9%. `CCOC(=O)C1Cn2c(nc3c(c2=O)C(C)(CC)Cc2ccccc2-3)S1` (configuration not stated) was tested, and the “activity change, negative = inhibition” value was -10.3%. With `C=CCNC(=O)/C(=C\c1cccc([N+](=O)[O-])c1)NC(=O)c1ccccc1` the “activity change, negative = inhibition” value was -3.16%. In the case of `COc1ccc(Cc2nc3ccc(C(=O)NCc4ccccc4Cl)cc3o2)cc1`, the “activity change, negative = inhibition” value is reported as 5.89%. With `COc1ccc(COCC(O)CN2CCC(C(N)=O)CC2)cc1` (configuration not stated) the “activity change, negative = inhibition” value was 8.49%. For `COC(=O)[C@@]12CCCN1[C@H](c1ccc(-c3ccc(F)cc3)c(OC)c1)[C@H]1C(=O)N(C)C(=O)[C@H]12`, the “activity change, negative = inhibition” value was -15%. For `COc1ccc(CCNc2nc(-c3ccc(Cl)cc3)cc(C(F)(F)F)n2)cc1OC`, the “activity change, negative = inhibition” value was 0.381%. In the case of `O=C(Nc1cccc([N+](=O)[O-])c1)c1ccc2c(c1)OCO2`, the “activity change, negative = inhibition” value is reported as 2.85%. In the case of `Cc1cccc(N2CCN(c3ccc(C(=O)O)cc3NC(=O)c3ccccc3F)CC2C)c1` (configuration not stated), the “activity change, negative = inhibition” value is reported as -9.71%. `CCOC(=O)c1ccc(CN(Cc2ccccc2)S(=O)(=O)c2ccc(Cl)cc2)cc1` was tested, and the “activity change, negative = inhibition” value was 7.42%. `Fc1cccc(Cl)c1CSc1ccc(-c2ccco2)nn1` was tested, and the Potency was 17.8 µM (active). For `O=c1n(Cc2cccc(C(F)(F)F)c2)c2ccccc2c2nc(-c3ccccc3)nn12`, the “activity change, negative = inhibition” value was 8.09%. In the case of `CCOC(=O)CN1C(C(=O)c2ccccc2)=C(OC(=O)C(C)(C)C)c2ccccc2S1(=O)=O`, the “activity change, negative = inhibition” value is reported as 0.561%. With `Cc1ccc(C)c(N2CCN(c3ccc4cc(S(=O)(=O)N5CCC(C)CC5)ccc4n3)CC2)c1` the “activity change, negative = inhibition” value was 3.72%. With `CCOCCCn1c(SCC(=O)Nc2ccc(CC)cc2)nc2ccccc2c1=O` the “activity change, negative = inhibition” value was -1.27%. For `CCCNC(=O)c1ccc2c(c1)ncn2-c1ccc(C)cc1C`, the “activity change, negative = inhibition” value was 9.84%. `CC(C)(O)C(=O)NN(C(=O)c1ccccc1)c1cccc(Br)c1` was tested, and the “activity change, negative = inhibition” value was 1.33%. In the case of `Cc1c(NC(=S)Nc2ccccc2)c(=O)n(-c2ccccc2)n1C`, the “activity change, negative = inhibition” value is reported as -28.2%. `CC1CCN(S(=O)(=O)c2ccc3c(c2)N(CC(=O)NCc2ccccc2Cl)C(=O)CO3)CC1` was tested, and the “activity change, negative = inhibition” value was 4.2%. With `O=C(NN1C(=O)C2C3C=CC(O3)C2C1=O)c1ccccc1` (configuration not stated) the Potency was 20 µM (active). In the case of `CCOc1ccccc1C(=O)NC1(C(F)(F)F)C(=O)Nc2c1c(=O)[nH]c(=O)n2-c1ccc(F)cc1` (configuration not stated), the “activity change, negative = inhibition” value is reported as 8.33%. In the case of `COc1ccc(CNC(=O)CSc2nc3ccccc3nc2Cc2ccccc2)cc1`, the “activity change, negative = inhibition” value is reported as 8.87%. In the case of `COc1cc(C2CC(=O)N3CN(Cc4ccccc4)CSC3=C2C#N)ccc1OCc1ccccc1` (configuration not stated), the Potency is reported as 8.91 µM (active). With `COc1ccc(NC(=O)CCNS(=O)(=O)c2ccc3c(c2)CCCC(=O)N3)cc1Cl` the “activity change, negative = inhibition” value was 0.434%. For `O=C(OCN1C(=O)c2ccccc2C1=O)/C(=C\c1ccco1)NC(=O)c1ccccc1`, the “activity change, negative = inhibition” value was -54.4%. With `O=C1c2ccccc2C(=O)N1CCC(O)C[N+](=O)[O-]` (configuration not stated) the Potency was 28.2 µM (active). In the case of `C=C(C)Cn1c(SCC(=O)NCc2ccco2)nc2sc3c(c2c1=O)CCC3`, the Potency is reported as 44.7 µM (active). For `Cc1c(C(=O)N(C)C)sc2c1c(=O)n(-c1ccc(F)cc1)c(=O)n2CC(=O)N(C)c1ccccc1`, the “activity change, negative = inhibition” value was 9.3%. In the case of `Cc1c(NC(=O)/C=C/C(=O)O)cccc1[N+](=O)[O-]`, the Potency is reported as 50.1 µM (active). For `CCCCN=C1N/C(=C\c2ccco2)C(=O)N1c1ccccc1`, the Potency was 20 µM (active). For `COC(=O)c1ccccc1NC(=O)Cc1ccccc1OC`, the “activity change, negative = inhibition” value was 0.626%. With `COc1ccc(C)cc1Nc1nc2ccccc2c2nnc(C)n12` the “activity change, negative = inhibition” value was 1.72%. In the case of `O=C1C(Cl)=C(N2CCOCC2)C(=O)N1c1ccccc1`, the “activity change, negative = inhibition” value is reported as 62.2%. For `O=C1C(=O)N(CCCO)C(c2ccccc2)/C1=C(\O)c1ccc(Br)cc1` (configuration not stated), the “activity change, negative = inhibition” value was 11.9%. For `COc1cc(/C=N/NC(=S)Nc2cccnc2)cc(OC)c1O`, the “activity change, negative = inhibition” value was -21.6%. For `O=C(COc1ccccc1)OCc1cc(=O)n2nc(-c3cccs3)sc2n1`, the “activity change, negative = inhibition” value was 0.151%. `O=C(CSc1nccn1Cc1ccc(F)cc1)NCc1ccccc1` was tested, and the “activity change, negative = inhibition” value was 1.52%. With `COc1cc(/C=N/O)cc(Br)c1OS(=O)(=O)c1ccc(C)cc1` the “activity change, negative = inhibition” value was 12.5%. For `COc1ccc(C2NC(=O)c3ccccc3N2)cc1` (configuration not stated), the “activity change, negative = inhibition” value was 10.4%. With `O=C(O)c1c(CNCc2cccc(F)c2)c2ccccc2n1Cc1ccccc1` the “activity change, negative = inhibition” value was -14.8%.
